The values below come from PubChem BioAssay (EPA / NIEHS).

Molecules are shown by their SMILES. Values joined by “and” are separate entries in the source; they are usually repeats but may differ in a detail not shown here. Equal entries are not always repeated. Inconclusive results are not listed. Where a structure was tested more than once in an assay, its records may differ in their call. Active and inactive are the calls of the source. The calls were made as follows, unless noted: active = hit-call score of the fitted dose curve at least 0.9, where 1 is the maximum; inactive = score below 0.9.

Test [1] can be described thus: CCTE_Shafer_MEA_acute_LDH: CCTE's Lactate Dehydrogenase Assay for Cytotoxicity in the Neural Acute Assay, Shafer Lab (AID 2284086; active = hit-call score of the fitted dose curve at least 0.9, where 1 is the maximum;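 also: active means LDH release rises above DMSO vehicle level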). An outline of the steps:
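LDH released during 40 min compound exposure of primary rat cortical cultures, quantified by absorbance at 490 nm in collected medium. Fitting direction positive versus DMSO vehicle.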

Test [2] is described as follows: CCTE_Shafer_MEA_dev_burst_duration_mean: CCTE's Neural Network Formation Assay for Mean Burst Duration, Shafer Lab (AID 2284045). In outline:
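Network-formation assay in primary rat cortical neurons; treatment spans twelve days of development. Mean burst duration per well is integrated by trapezoidal AUC and fitted in the loss-of-signal direction against DMSO baseline.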

The nature of test [3]: CCTE_Shafer_MEA_dev_interburst_interval_mean: CCTE's Neural Network Formation Assay for Mean Interburst Interval, Shafer Lab (AID 2284046).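 Also: well-mean interburst interval of bursting electrodes as AUC over four recording days; curve fitted for decrease in interburst interval relative to DMSO.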 In outline:
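Network formation assay in primary rat cortical cultures, exposed from DIV 0 to 12. Mean interburst interval per well, integrated as AUC over four recordings.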

Test [4] in a line: CCTE_Shafer_MEA_dev_inter_network_spike_interval_mean: CCTE's Neural Network Formation Assay for Mean Inter-network Spike Interval, Shafer Lab (AID 2284047). An outline of the steps: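 Compound was given at plating to primary rat cortical neurons and renewed with full medium changes on DIV 5 and 9. Extracellular activity was recorded on days 5, 7, 9, 12; AUC values were fitted for loss relative to DMSO control.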

The nature of test [5]: CCTE_Shafer_MEA_dev_network_spike_number: CCTE's Neural Network Formation Assay for Number of Network Spikes, Shafer Lab (AID 2284048).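 Also: synchronized bursts across electrodes counted on days 5 7 9 12 and integrated as AUC.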 In outline:
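Extracellular recordings from 16-electrode wells track network formation in rat cortical cultures under continuous treatment from plating. The endpoint is network spike number, expressed as AUC across DIV 5–12 relative to DMSO vehicle.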

The nature of test [6]: CCTE_Shafer_MEA_dev_network_spike_peak: CCTE's Neural Network Formation Assay for Mean Number of Electrodes in Network Spike, Shafer Lab (AID 2284049).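 As to AC50: fitted for loss of signal meaning fewer electrodes in network spikes than DMSO.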 In outline:
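Continuous 12-day exposure of rat cortical cultures, starting at plating, on MEA plates. Endpoint: electrodes participating in network-spike peaks, AUC across DIV 5–12, DMSO as negative control.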

Test [7] in a line: CCTE_Shafer_MEA_dev_spike_duration_mean: CCTE's Neural Network Formation Assay for Mean Spike Duration, Shafer Lab (AID 2284051).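 Also: mean network spike duration pooled as area under curve over DIV 5 to 12 recordings.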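 As to AC50: potency for a decrease in mean network spike duration versus DMSO.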 In outline:
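With DMSO as baseline, loss of mean network spike duration was scored from extracellular recordings of rat cortical neurons on MEA plates. Exposure spanned plating to DIV 12; the four recording days were collapsed into one AUC value.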

Test [8] can be described thus: CCTE_Shafer_MEA_dev_network_spike_duration_std: CCTE's Neural Network Formation Assay for Standard Deviation of Network Spike Duration, Shafer Lab (AID 2284052).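 Also: area under curve of spike duration SD across recording days 5 to 12; hits are decreases in network spike duration SD versus DMSO vehicle.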 In outline: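 Developing networks of rat cortical neurons were exposed over twelve days in vitro on 48-well MEA plates. Trapezoidal AUC of recordings (DIV 5–12) was analysed for signal loss relative to DMSO vehicle.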

Test [9] is described as follows: CCTE_Shafer_MEA_dev_per_network_spike_spike_number_mean: CCTE's Neural Network Formation Assay for Mean Number of Spikes in a Network Spike, Shafer Lab (AID 2284053). An outline of the steps: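 First, rat cortical cells (1.5 x 10^5/well) were seeded onto MEA wells; second, dosing began at plating and was refreshed on DIV 5 and 9; finally, network-spike spike counts across DIV 5–12 were summarized as AUC.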

The nature of test [10]: CCTE_Shafer_MEA_dev_per_network_spike_spike_percent: CCTE's Neural Network Formation Assay for Percent of Spikes in a Network Spike, Shafer Lab (AID 2284054). In outline: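 Developing networks of rat cortical neurons are dosed at day 0 and recorded extracellularly four times up to day 12. The endpoint is the area under the curve of percent spikes in network spikes, fitted in the negative direction relative to DMSO.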

Test [11] in a line: CCTE_Shafer_MEA_dev_LDH: CCTE's Lactate Dehydrogenase Assay for Cytotoxicity in the Neural Network Formation Assay, Shafer Lab (AID 2284068; active = hit-call score of the fitted dose curve at least 0.9, where 1 is the maximum;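 also: exposure for twelve days from plating with re-dosing on DIV 5 and 9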). An outline of the steps: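 Developing rat cortical networks on MEA plates are exposed to compound for 12 days from plating. LDH activity is measured spectrophotometrically, with DMSO as baseline.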
Test [12] is described as follows: CCTE_Shafer_MEA_dev_mutual_information_norm: CCTE's Neural Network Formation Assay for Mutual Information Normalization, Shafer Lab (AID 2284091).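 As to AC50: mutual information between electrodes summarised as area under curve across four recording days; potency is for a decrease in mutual information relative to DMSO.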 An outline of the steps: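 Exposure of primary rat cortical neurons began at plating and ran to DIV 12, with full media and treatment renewal after DIV 5 and 9 recordings. Mutual information AUC (DIV 5–12) was analysed for loss versus DMSO.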

Test [13] in a line: CCTE_Shafer_MEA_dev_correlation_coefficient_mean: CCTE's Neural Network Formation Assay for Mean Correlation Coefficient, Shafer Lab (AID 2284093).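 As to AC50: well mean pairwise spike train correlation integrated as AUC over recording days 5 to 12; potency fitted for loss of correlation relative to DMSO vehicle wells.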 In outline: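 Extracellular firing from rat cortical networks on 48-well MEAs, DMSO-referenced, negative fitting direction. Compound present from plating to DIV12; mean pairwise correlation per well integrated over DIV5–12 recordings by trapezoidal AUC.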

Test [14] is described as follows: CCTE_Shafer_MEA_dev_AB: CCTE's Alamar Blue Assay for Cytotoxicity in the Neural Network Formation Assay, Shafer Lab (AID 2284083; active = hit-call score of the fitted dose curve at least 0.9, where 1 is the maximum;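 also: resazurin reduction fluorescence as viability of cultured neurons; twelve days of exposure from plating with re-dosing on DIV 5 and 9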). An outline of the steps:
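Cytotoxicity companion to the developmental MEA: primary rat cortical neurons, 12-day exposure starting day 0, compound refreshed DIV 5 and 9; resazurin fluorescence, fitted against DMSO vehicle.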
(In general: Alamar Blue is a resazurin reagent that responds to reducing activity.)

The subject of a further test is DIO2 (gene 1734). In words: CCTE_GLTED_hDIO2: CCTE's human Deiodinase 2 (DIO2) Inhibition Assay, Great Lakes Toxicology and Ecology Division (GLTED) Lab (AID 2284050; active = hit-call score of the fitted dose curve at least 0.9, where 1 is the maximum). In outline: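 Iodide released by human deiodinase 2 over 3 h with test chemical, measured spectrophotometrically via Sandell-Kolthoff cerium/arsenic reaction. Run n=3; inhibition referenced to DMSO.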

The test system of a further test is DIO3 (gene 1735). In words: CCTE_GLTED_hDIO3: CCTE's human Deiodinase 3 (DIO3) Inhibition Assay, Great Lakes Toxicology and Ecology Division (GLTED) Lab (AID 2284055; active = hit-call score of the fitted dose curve at least 0.9, where 1 is the maximum;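 also: potency is for inhibition seen as loss of released iodide signal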). An outline of the steps:
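Inhibition is read as reduced iodide release, measured spectrophotometrically by the Sandell-Kolthoff cerium/arsenic reaction. Adenovirus-expressed human DIO3 enzyme is exposed to chemical for 3 h, n=3 plates. Iodinated chemicals, nitrite, iron or thiocyanate may interfere.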

The nature of test [15]: UKN2_HCS_IMR90_neural_migration: University of Konstanz (UKN) Leist Lab Neural Crest Cell Migration Assay in human induced IMR90 Pluripotent Stem Cells (UKN2) (AID 2284204). The settings on record: actives raise or lower the signal. An outline of the steps:
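Using a 96-well stopper format with PLO/laminin/fibronectin coating, neural crest cells from iPSC migrate in cytokine-supplemented N2-S medium; after 24 h, chemicals are applied for a further 24 h, then cells are imaged after dye staining.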

Consider `O=C(O)c1cc(Oc2ccc(C(F)(F)F)cc2Cl)ccc1[N+](=O)[O-]`, for which the result in test [1] was inactive.

For `CC(Oc1cccc(Cl)c1)C(=O)O` (stereo unspecified), the molecule was called inactive in [2], in test [3], in [4], in test [5], in test [6] and in [7]. The molecule was called inactive in test [8], in [9], in test [10], in test [11], in test [12] and in [13].

With `S=C1NCCN1`, the molecule was called inactive in test [2], in test [3], in [4], in test [5], in test [6] and in [8]. The molecule was classed as inactive in test [9], in test [10], in test [11], in test [14], in test [12] and in test [13]. Besides, the AC50 (usually the midpoint of the concentration-response curve, whichever way the signal moves) in test [7] is 5.64 µM (active).

With `CNC(=O)ON=C(SC)C(=O)N(C)C`, the molecule was called inactive in test [1].

As to `CCOP(=O)(SC(C)CC)N1CCSC1=O` (stereo unspecified), the outcome in [2], in test [3], in test [4], in [5], in [6] and in test [7] was inactive. Besides, the molecule was called inactive in test [8], in test [9], in test [10], in test [12] and in [13]. Besides, in test [11], the AC50 is 50 µM (active).

With `CCNc1nc(Cl)nc(NC(C)(C)C#N)n1`, the molecule was classed as inactive in the test on DIO2 (gene 1734). Moreover, the AC50 with DIO3 (gene 1735) was 21.5 µM (active).

In the case of `CCCSP(=O)(OCC)Oc1ccc(Br)cc1Cl` (stereo unspecified), the molecule was called inactive in test [2], in [3], in [4], in test [5], in test [6] and in test [7]. For the same molecule, the molecule was called inactive in [8], in test [9], in test [10], in [14], in test [12] and in [13]. Also, the half-maximal activity concentration (AC50) in [11] is 1.79 µM (active).

`CCCOCC(=Nc1ccc(Cl)cc1C(F)(F)F)n1ccnc1`: the AC50 was 2.92 µM (active) in the test with DIO2 (gene 1734) and 2.38 µM (active) with DIO3 (gene 1735). Besides, the result in test [1] was inactive.

With `C[N+]1(C)CCCCC1`, the call in [2], in [3], in [4], in test [5], in [7] and in test [8] was inactive. Besides, the result in [9], in test [10], in test [14], in test [1], in test [12] and in test [13] was inactive. In test [6], the AC50 was 15 µM (active).

As to `Nc1c(Cl)cc([N+](=O)[O-])cc1Cl`, the AC50 in test [1] was 0.0105 µM (active).

`CCc1cccc(CC)c1N(COC)C(=O)CCl`: the AC50 in the test on DIO2 (gene 1734) is 61.1 µM (active); with DIO3 (gene 1735), 52.3 µM (active).

For the molecule `COP(=O)(NC(C)=O)SC` (stereo unspecified), the molecule was classed as inactive in test [2], in [3], in [4], in test [5], in test [6] and in test [7]. For the same molecule, the outcome in [8], in test [9], in test [10], in [11], in test [1] and in test [12] was inactive. The molecule was classed as inactive in test [13]. The AC50 in [1] was 0.00708 µM (active); in [12], 15 µM (active).

Regarding `CCCCSP(=O)(SCCCC)SCCCC`, the outcome in test [2], in test [4], in test [5], in test [8] and in test [15] was inactive. Further, the AC50 in test [3] was 63.3 µM (active) and 49.9 µM (active); in test [6], 31.8 µM (active) and 16 µM (active); in test [7], 50 µM (active) and 16.1 µM (active); in test [9] it was 50 µM (active) and 17 µM (active); in test [10], 68.3 µM (active) and 49.9 µM (active); in test [11] it was 27.3 µM (active) and 49.9 µM (active). Further, the AC50 was 50 µM (active) and 63.1 µM (active) in test [14]; 29.3 µM (active) and 18.4 µM (active) in test [12]; 29.6 µM (active) and 35 µM (active) in [13].

For the molecule `CCOP(=O)(OCC)Oc1cc(C)nc(C(C)C)n1`, the molecule was called inactive in test [2], in test [3], in test [4], in test [5], in test [6] and in test [7]. Also, the result in test [8], in [9], in [10], in test [11], in [14] and in test [12] was inactive. Further, the result in [13] and in [15] was inactive.

Take `N#CSCSC#N`: in test [1], the molecule was classed as inactive.

Consider `CCOP(=S)(OCC)Oc1ccc2c(C)c(Cl)c(=O)oc2c1`, for which the molecule was called inactive in test [2], in [3], in test [4], in [5], in test [8] and in test [1]. In addition, the AC50 was 50 µM (active) in [6]; 24.4 µM (active) in test [9]; 82.2 µM (active) in test [10]; 76.4 µM (active) in test [11]; 78.4 µM (active) in test [14]; 21.9 µM (active) in test [12]. Besides, in test [13], the AC50 is 41.6 µM (active).

Take `COc1cc(OC)nc(Sc2cccc(Cl)c2C(=O)O)n1`: the molecule was called inactive in [1].
